Results as given in PubChem BioAssay (Tox21).
Inconclusive results are not listed. Activity calls are given as the source filed them. Unless noted, the call rests on the fitted dose curve; in most records, active means well fitted curve in the direction sought with a large enough effect in the repeat runs; inconclusive means weak or mixed curves; inactive means no such curve, though single readings can be large; an effect the other way counts as inactive or inconclusive.

Columns and labels:
[1] = qHTS assay to identify aromatase inhibitors - cell viability counter screen (AID 743084);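 further: cells stimulated with testosterone during compound exposure; nearly all actives have a fitted effect of over 55% in size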
[2] = biological target: Aryl hydrocarbon receptor (Homo sapiens) (UniProt P35869); test: qHTS assay to identify small molecule that activate the aryl hydrocarbon receptor (AhR) signaling pathway (AID 743085);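 further: HG2L7.5c1 human HepG2 liver cells with stably integrated DRE-driven firefly reporter; series mostly up to about 70 µM; nearly all actives have a fitted effect of over 15% in size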
Aryl hydrocarbon receptor (Homo sapiens), sequence (P35869 whole entry, looked up): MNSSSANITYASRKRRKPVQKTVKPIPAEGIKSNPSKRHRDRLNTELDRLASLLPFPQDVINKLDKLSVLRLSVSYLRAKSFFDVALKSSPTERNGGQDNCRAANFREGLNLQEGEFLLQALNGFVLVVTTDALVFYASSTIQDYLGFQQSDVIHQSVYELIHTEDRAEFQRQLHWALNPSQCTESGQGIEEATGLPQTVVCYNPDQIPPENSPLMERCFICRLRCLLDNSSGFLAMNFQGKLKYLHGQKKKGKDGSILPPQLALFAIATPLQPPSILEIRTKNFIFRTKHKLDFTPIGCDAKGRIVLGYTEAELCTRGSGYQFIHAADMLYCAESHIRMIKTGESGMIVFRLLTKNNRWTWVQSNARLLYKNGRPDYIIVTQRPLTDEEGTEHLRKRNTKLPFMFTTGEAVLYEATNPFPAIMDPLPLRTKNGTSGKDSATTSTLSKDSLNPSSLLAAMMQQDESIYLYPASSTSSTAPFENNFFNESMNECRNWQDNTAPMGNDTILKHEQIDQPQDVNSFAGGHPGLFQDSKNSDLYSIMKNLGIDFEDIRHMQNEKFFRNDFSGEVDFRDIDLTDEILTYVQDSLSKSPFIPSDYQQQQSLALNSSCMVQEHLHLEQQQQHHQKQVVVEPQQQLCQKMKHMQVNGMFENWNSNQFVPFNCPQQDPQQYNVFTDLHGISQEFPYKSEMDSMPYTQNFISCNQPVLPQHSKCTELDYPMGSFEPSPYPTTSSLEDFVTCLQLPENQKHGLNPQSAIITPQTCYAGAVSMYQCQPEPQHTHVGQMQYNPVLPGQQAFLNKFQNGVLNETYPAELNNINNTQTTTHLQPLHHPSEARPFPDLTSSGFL
Procedure, shortened: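 AhR agonist activity is inferred from enhanced light output of a DRE-controlled firefly luciferase reporter in HepG2 cells, measured with ONE-Glo following 24 h treatment at 37C.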

[3] = qHTS assay to identify small molecule that activate the aryl hydrocarbon receptor (AhR) signaling pathway - cell viability counter screen (AID 743086);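 further: HepG2 liver cells carrying the AhR DRE luciferase reporter; series mostly up to about 70 µM; nearly all actives have a fitted effect of over 45% in size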
Procedure, shortened: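 HepG2-AhR-luc (HG2L7.5c1) cells, 4000/well, were preincubated 5 h at 37C, exposed to compound in qHTS format for 24 hr at 37C, then given CellTiter-Fluor for 30 min; viability was read as fluorescence in the reporter wells.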

[4] = biological target: Peroxisome proliferator-activated receptor gamma (Homo sapiens) (UniProt P37231); test: qHTS assay to identify small molecule agonists of the peroxisome proliferator-activated receptor gamma (PPARg) signaling pathway (AID 743094; active means well fitted activation curve with a large enough effect in the signal ratio in the repeat runs, not every such curve was filed as active; the % refers to the signal ratio)
Peroxisome proliferator-activated receptor gamma (Homo sapiens), sequence (P37231 whole entry, looked up): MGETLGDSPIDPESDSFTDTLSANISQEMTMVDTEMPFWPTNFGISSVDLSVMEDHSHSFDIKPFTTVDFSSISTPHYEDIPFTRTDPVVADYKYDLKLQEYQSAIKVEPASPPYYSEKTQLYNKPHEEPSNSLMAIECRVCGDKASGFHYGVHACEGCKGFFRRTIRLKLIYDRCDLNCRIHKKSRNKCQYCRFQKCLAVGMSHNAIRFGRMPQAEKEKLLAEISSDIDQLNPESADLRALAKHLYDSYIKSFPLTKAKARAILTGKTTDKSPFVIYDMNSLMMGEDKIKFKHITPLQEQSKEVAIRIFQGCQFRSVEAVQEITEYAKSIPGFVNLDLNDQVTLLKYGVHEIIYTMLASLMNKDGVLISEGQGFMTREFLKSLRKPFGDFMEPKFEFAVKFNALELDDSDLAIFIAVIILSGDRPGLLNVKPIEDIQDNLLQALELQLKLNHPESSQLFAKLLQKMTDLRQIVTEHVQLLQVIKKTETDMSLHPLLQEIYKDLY
Procedure, shortened: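 Agonist activity was taken from a beta-lactamase reporter (FRET substrate, 1 h at room temperature) in HEK293H cells carrying a PPARg UAS-bla construct. Compounds in DMSO were incubated 17 h at 37C after a 5 h cell pre-incubation.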

[5] = biological target: Peroxisome proliferator-activated receptor gamma (Homo sapiens) (UniProt P37231); test: qHTS assay to identify small molecule antagonists of the peroxisome proliferator-activated receptor gamma (PPARg) signaling pathway (AID 743191; calls by dose curve; further: series mostly up to about 63 µM; nearly all actives have a fitted effect of over 30% in size)
Procedure, shortened: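 GeneBLAzer PPARg UAS-bla HEK293H cells carrying a UAS-driven beta-lactamase reporter were plated at 3000 cells/well, preincubated 5 h at 37C, then given compound for 17 h at 37C; LiveBLAzer B/G FRET substrate was read after 1 h at room temperature.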

[6] = qHTS assay to identify small molecule antagonists of the peroxisome proliferator-activated receptor gamma (PPARg) signaling pathway - cell viability counter screen (AID 743194); further: nearly all actives have a fitted effect of over 55% in size
Procedure, shortened: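 PPARg-UAS-bla HEK293H cells were plated, rested 5 h at 37 C, then treated with compounds plus rosiglitazone (50 nM final) for 17 h at 37 C; viability was then read by CellTiter-Glo luminescence after 30 min at room temperature.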

[7] = qHTS assay for small molecule agonists of the antioxidant response element (ARE) signaling pathway - cell viability counter screen (AID 743203; calls by dose curve; further: nearly all actives have a fitted effect of over 55% in size)
Procedure, shortened: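 Viability counter screen: CellTiter-Glo luminescence, read after 30 min at room temperature, in ARE-bla HepG2 wells. Compound exposure lasted 16 h at 37C/5% CO2, following a 5 h pre-incubation of the cells after plating.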

[8] = qHTS assay for small molecule activators of the heat shock response signaling pathway - cell viability counter screen (AID 743209); further: nearly all actives have a fitted effect of over 50% in size
Procedure, shortened: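 Cytotoxicity counter screen run in the same wells as the heat-shock bla reporter assay: HeLa HSE-bla cells, 5 h compound exposure at 37 C, viability read by CellTiter-Glo luminescence.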

[9] = qHTS assay to identify small molecule agonists of the peroxisome proliferator-activated receptor delta (PPARd) signaling pathway - cell viability counter screen (AID 743211); further: nearly all actives have a fitted effect of over 55% in size
Procedure, shortened: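 qHTS cell viability: PPARd-bla HEK293H; 17 h cpd, 37C; CellTiter-Glo, luminescence at 30 min RT.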

[10] = biological target: Peroxisome proliferator-activated receptor delta (Homo sapiens) (UniProt Q03181); test: qHTS assay to identify small molecule agonists of the peroxisome proliferator-activated receptor delta (PPARd) signaling pathway (AID 743212; calls by dose curve)
Peroxisome proliferator-activated receptor delta (Homo sapiens), sequence (Q03181 whole entry, looked up): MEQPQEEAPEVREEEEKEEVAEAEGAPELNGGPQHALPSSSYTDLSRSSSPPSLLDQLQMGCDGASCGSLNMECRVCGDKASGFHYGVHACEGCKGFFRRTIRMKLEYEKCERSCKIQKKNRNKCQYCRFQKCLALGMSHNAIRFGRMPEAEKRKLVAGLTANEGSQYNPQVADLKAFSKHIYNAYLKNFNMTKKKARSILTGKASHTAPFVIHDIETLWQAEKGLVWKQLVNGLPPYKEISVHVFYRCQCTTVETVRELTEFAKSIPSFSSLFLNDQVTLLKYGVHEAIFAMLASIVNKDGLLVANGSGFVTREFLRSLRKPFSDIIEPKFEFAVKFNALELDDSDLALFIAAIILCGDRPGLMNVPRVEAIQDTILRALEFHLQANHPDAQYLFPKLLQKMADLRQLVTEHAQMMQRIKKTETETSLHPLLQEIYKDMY
Procedure, shortened: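 Beta-lactamase reporter read by fluorescence (LiveBLAzer B/G FRET, 2 h, room temperature). Test agents, in DMSO, incubated at 37 C with PPARd-bla HEK293H cells.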

[11] = biological target: Peroxisome proliferator-activated receptor delta (Homo sapiens) (UniProt Q03181); test: qHTS assay to identify small molecule antagonists of the peroxisome proliferator-activated receptor delta (PPARd) signaling pathway (AID 743215; active means well fitted inhibition curve with a large enough effect in the signal ratio in the repeat runs, not every such curve was filed as active; the % refers to the signal ratio;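 further: cells stimulated with agonist L165041 at 300 nM final during compound exposure; series mostly up to about 62 µM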)
Procedure, shortened: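 Agonist L165041 (300 nM final) added with compound to PPARd-bla HEK293H UAS-bla reporter cells; 17 h incubation at 37 C. Read-out: LiveBLAzer FRET substrate, 2 h at room temperature, fluorescence intensity.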

[12] = qHTS assay to identify small molecule agonists of the farnesoid-X-receptor (FXR) signaling pathway - cell viability counter screen (AID 743218); further: nearly all actives have a fitted effect of over 45% in size
Procedure, shortened: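 Viability counter screen in the same wells: CellTiter-Glo luminescence, 30 min room-temperature incubation, measured after the beta-lactamase read. Cells were GeneBLAzer FXR-UAS-bla HEK 293T, compound-treated 16 h at 37C.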

[13] = qHTS assay to identify small molecule antagonists of the farnesoid-X-receptor (FXR) signaling pathway - cell viability counter screen (AID 743221; active means well fitted cell-killing curve with a large enough effect in the repeat runs, not every such curve was filed as active; further: nearly all actives have a fitted effect of over 50% in size)
Procedure, shortened: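 After a 5 h settling period, FXR-bla HEK 293T cells receive compound and chenodeoxycholic acid (50 uM final) and incubate 16 h at 37 C; CellTiter-Glo luminescence, read after 30 min at room temperature, reports cell viability.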

[14] = biological target: Vitamin D3 receptor (Homo sapiens) (UniProt P11473); test: qHTS assay to identify small molecule agonists of the vitamin D receptor (VDR) signaling pathway (AID 743222; calls by dose curve)
Vitamin D3 receptor (Homo sapiens), sequence (P11473 whole entry, looked up): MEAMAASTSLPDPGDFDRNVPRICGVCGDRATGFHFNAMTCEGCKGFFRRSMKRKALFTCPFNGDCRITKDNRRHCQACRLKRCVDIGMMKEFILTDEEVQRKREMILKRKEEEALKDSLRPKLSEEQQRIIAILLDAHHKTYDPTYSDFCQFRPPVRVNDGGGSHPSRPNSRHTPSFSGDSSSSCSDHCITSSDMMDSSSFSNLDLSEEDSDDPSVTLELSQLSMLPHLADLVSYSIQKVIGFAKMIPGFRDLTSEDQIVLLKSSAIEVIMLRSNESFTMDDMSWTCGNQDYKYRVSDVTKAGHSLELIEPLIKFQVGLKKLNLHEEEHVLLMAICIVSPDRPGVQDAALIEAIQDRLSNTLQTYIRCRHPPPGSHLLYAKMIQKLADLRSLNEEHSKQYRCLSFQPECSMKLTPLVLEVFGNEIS
Procedure, shortened: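 Agonist mode, beta-lactamase reporter: fluorescence from LiveBLAzer B/G FRET substrate (2 h, room temperature) read after 16 h compound treatment at 37 C of VDR-bla cells, which were pre-incubated 4 h after seeding.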

[15] = qHTS assay for small molecule agonists of the antioxidant response element (ARE) signaling pathway (AID 743202; active means well fitted activation curve with a large enough effect in the signal ratio in the repeat runs, not every such curve was filed as active; the % refers to the signal ratio)
Procedure, shortened: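 Following a 16 h, 37 C exposure of reporter HepG2 cells (ARE-driven beta-lactamase, 2,000 cells/well) to compounds, FRET substrate was applied for 2 h at room temperature and fluorescence intensity recorded.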

[16] = qHTS assay to identify small molecule antagonists of the peroxisome proliferator-activated receptor delta (PPARd) signaling pathway - cell viability counter screen (AID 743213); further: nearly all actives have a fitted effect of over 50% in size
Procedure, shortened: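 Luminescence from CellTiter-Glo, added after the bla read and incubated 30 min at room temperature, gives viability of HEK293H PPARd-bla cells exposed to compounds for 17 h at 37 C with 300 nM L165041.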

[17] = biological target: Bile acid receptor (Homo sapiens) (UniProt Q96RI1); test: qHTS assay to identify small molecule antagonists of the farnesoid-X-receptor (FXR) signaling pathway (AID 743217; active means well fitted inhibition curve with a large enough effect in the signal ratio in the repeat runs, not every such curve was filed as active; the % refers to the signal ratio)
Bile acid receptor (Homo sapiens), sequence (Q96RI1 whole entry, looked up): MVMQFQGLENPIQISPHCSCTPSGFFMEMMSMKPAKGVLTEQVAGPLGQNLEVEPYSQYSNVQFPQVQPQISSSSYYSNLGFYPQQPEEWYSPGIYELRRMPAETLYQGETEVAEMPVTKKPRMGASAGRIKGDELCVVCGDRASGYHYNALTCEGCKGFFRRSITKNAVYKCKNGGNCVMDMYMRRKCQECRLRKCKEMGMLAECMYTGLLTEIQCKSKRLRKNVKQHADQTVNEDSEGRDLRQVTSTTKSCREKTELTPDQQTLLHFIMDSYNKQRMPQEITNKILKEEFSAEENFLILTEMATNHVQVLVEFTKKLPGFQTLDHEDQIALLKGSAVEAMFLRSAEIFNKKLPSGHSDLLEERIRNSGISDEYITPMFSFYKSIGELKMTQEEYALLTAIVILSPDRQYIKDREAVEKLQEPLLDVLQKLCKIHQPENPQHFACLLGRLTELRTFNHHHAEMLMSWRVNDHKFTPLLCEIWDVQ
Procedure, shortened: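 Antagonist mode: chenodeoxycholic acid at 50 uM final stimulates a UAS-driven beta-lactamase reporter in HEK 293T FXR-bla cells during 16 h, 37C compound exposure. Read-out is FRET substrate fluorescence after 2 h at room temperature.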

[18] = biological target: Bile acid receptor (Homo sapiens) (UniProt Q96RI1); test: qHTS assay to identify small molecule agonists of the farnesoid-X-receptor (FXR) signaling pathway (AID 743220; active means well fitted activation curve with a large enough effect in the signal ratio in the repeat runs, not every such curve was filed as active; the % refers to the signal ratio)
Procedure, shortened: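 FXR-UAS-bla HEK 293T cells carrying a UAS-driven beta-lactamase reporter were plated for 5 h at 37C/5% CO2, then exposed to DMSO-dissolved Tox21 10K compounds for 16 h at 37C. A LiveBLAzer B/G FRET substrate was loaded for 2 h at room temperature before fluorescence reading.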

[19] = biological target: Vitamin D3 receptor (Homo sapiens) (UniProt P11473); test: qHTS assay to identify small molecule antagonists of the vitamin D receptor (VDR) signaling pathway (AID 743223; active means well fitted inhibition curve with a large enough effect in the signal ratio in the repeat runs, not every such curve was filed as active; the % refers to the signal ratio)
Procedure, shortened: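 Reporter line VDR-bla; stimulus 1alpha,25-(OH)2 vitamin D3, 3 nM final; compound co-addition, 16 h 37C/5% CO2; LiveBLAzer B/G substrate 2 h RT; fluorescence intensity.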

[20] = qHTS assay for small molecule activators of the heat shock response signaling pathway (AID 743210; active means well fitted activation curve with a large enough effect in the signal ratio in the repeat runs, with a control signal flat, not every such curve was filed as active; the % refers to the signal ratio; further: series mostly up to about 63 µM)
Procedure, shortened: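 Heat shock element–beta-lactamase HeLa reporter cells; qHTS with compounds for 5 h at 37 C; detection by FRET substrate fluorescence after 2.5 h at RT.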

Measured: Potency

CCCC(=O)O[C@]1(C(=O)CO)CC[C@H]2[C@@H]3CCC4=CC(=O)CC[C@]4(C)[C@H]3[C@@H](O)C[C@@]21C
not listed: [15] | [16] | [17] | [18] | [19] | [20]
inactive: all other assays above

C[C@H]1C[C@@H](O)CC(C)(C)C1
not listed: [9] | [20]
inactive: all other assays above

O=C(O)c1ccccc1OP(=O)(O)O
not listed: [7] | [16] | [17] | [18]
inactive: all other assays above

CCOC(=O)CCC(C)=O
not listed: [5]
inactive: all other assays above

CC[N+](C)(C)c1cccc(O)c1
not listed: [6] | [14] | [19] | [20]
inactive: all other assays above

Cn1cc(S(C)=O)c(=O)c2ccc(F)cc21 (stereo not given)
not listed: [8]
inactive: all other assays above

CCCCCCOC(=O)CCCCC(=O)OCCCCCC
not listed: [12] | [15] | [19]
inactive: all other assays above

C1OCOCO1
not listed: [5] | [14] | [15] | [19]
inactive: all other assays above

O=S(O)CO
not listed: [5] | [16] | [19]
inactive: all other assays above

CCOC(=O)c1ccc(C)cc1
not listed: [5] | [10] | [17] | [18] | [19]
inactive: all other assays above

CCC=O
not listed: [5] | [11] | [17] | [18] | [20]
inactive: all other assays above

COc1ccccc1OCC(O)CN1CCN(CC(=O)Nc2c(C)cccc2C)CC1 (stereo not given)
not listed: [5] | [11] | [17] | [18] | [19]
inactive: all other assays above

Cc1ccc(C#N)cc1
not listed: [5] | [15] | [19] | [20]
inactive: all other assays above

OC(CCN1CCCCC1)(c1ccccc1)C1CC2C=CC1C2 (stereo not given)
not listed: [5] | [15] | [16]
inactive: all other assays above

O=C(O)COc1nn(Cc2ccccc2)c2ccccc12
not listed: [4] | [14] | [17] | [18] | [19]
inactive: all other assays above

O=C1NC(=O)[C@@]2(CCOc3ccc(F)cc32)N1
not listed: [5] | [11] | [17] | [18] | [20]
inactive: all other assays above

C[C@@H]1CCN(C(=O)[C@H](CCCN=C(N)N)NS(=O)(=O)c2cccc3c2NC[C@H](C)C3)[C@@H](C(=O)O)C1
not listed: [4] | [14] | [17] | [18] | [19]
inactive: all other assays above
